# In the supplement of paper PMC10849652:
# Of roughly 7,900 targets only a part is listed; those with a hit were picked by preference. About 0.6% of all pairs of compound and target were hits. Values without a mark were called inactive.
# How the values were obtained:
# Test in all cases: log2 fold change, soluble protein after heating vs DMSO (PISA); higher = thermal stabilisation; K562 cells, 10 uM, 30 min; active = over 0.2 and 3.5 SD of the protein, either way, in both replicates (recomputed)
# [1] = compound: C1COCCN1CCN2C3=CC=CC=C3N=C2NC(=O)C4=CC(=CC=C4)[N+](=O)[O-] [IRAK-1-4 Inhibitor I]
# Outline: (§1)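 Quantification of soluble protein used TMTpro 16plex LC-MS/MS, with channel sums equalised. Samples were the supernatant after 21,000xg for 90 min of pooled aliquots from K562 cells (2×10^6 cells/mL) treated with 10 μM compound for 30 min, heated for 3 min over 48°C-58°C, and extracted in PBS with 0.5% NP-40 at 4°C. Values, from duplicates, describe thermal stability against control samples on a log2 fold-change scale.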
# [2] = compound: C=CC(=O)N1CCC[C@@H](n2nc(-c3ccc(Oc4ccccc4)cc3)c3c(N)ncnc32)C1 [ibrutinib]
# Outline: as §1
# [3] = compound: CC(=O)c1cnc2ccc(-c3cc(Cl)c(O)c(Cl)c3)nc2c1N[C@H]1CC[C@H](CN(C)C)CC1
# Outline: as §1
# [4] = compound: CC(C)(C)Cn1c(N)nc2ccc(-c3[nH]c(C(C)(C)C)nc3-c3ccc(F)cc3)nc21 [ralimetinib]
# Outline: as §1
# [5] = compound: CC(C)(O)CC(=O)NCCn1ccc2ncnc(Nc3ccc(Oc4cccc(C(F)(F)F)c4)c(Cl)c3)c21
# Outline: as §1
# [6] = compound: CC(C)C1=C2N=C(C=C(N2N=C1)NCC3=CC=CC=C3)NCCCCCCN
# Outline: as §1
# [7] = compound: CC(C)C[C@@H](C=O)NC(=O)[C@H](CC(C)C)NC(=O)[C@H](CC(C)C)NC(=O)OCc1ccccc1
# Outline: as §1
# [8] = compound: CC(C)N(C[C@H]1O[C@@H](n2cnc3c(N)ncnc32)[C@H](O)[C@@H]1O)[C@H]1C[C@@H](CCc2nc3cc(C(C)(C)C)ccc3[nH]2)C1 [pinometostat]
# Outline: as §1
# [9] = compound: CC1=C(C(CC(=O)N1)C2=CC=C(C=C2)C(F)(F)F)C(=O)NC3=C(C=C4C(=C3)C=NN4)F
# Outline: as §1
# [10] = compound: CC1=C(C2=C(C=C1)C(=O)C3=CC=CC=C3N2CCCN)C
# Outline: as §1
# Chain of UniProt P01344 (P01344 whole entry, looked up): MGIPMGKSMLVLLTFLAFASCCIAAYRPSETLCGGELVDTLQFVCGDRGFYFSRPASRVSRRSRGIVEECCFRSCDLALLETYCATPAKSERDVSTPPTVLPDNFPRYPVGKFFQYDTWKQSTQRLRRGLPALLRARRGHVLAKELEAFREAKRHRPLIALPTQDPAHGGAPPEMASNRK
# Chain of UniProt O76003 (O76003 whole entry, looked up): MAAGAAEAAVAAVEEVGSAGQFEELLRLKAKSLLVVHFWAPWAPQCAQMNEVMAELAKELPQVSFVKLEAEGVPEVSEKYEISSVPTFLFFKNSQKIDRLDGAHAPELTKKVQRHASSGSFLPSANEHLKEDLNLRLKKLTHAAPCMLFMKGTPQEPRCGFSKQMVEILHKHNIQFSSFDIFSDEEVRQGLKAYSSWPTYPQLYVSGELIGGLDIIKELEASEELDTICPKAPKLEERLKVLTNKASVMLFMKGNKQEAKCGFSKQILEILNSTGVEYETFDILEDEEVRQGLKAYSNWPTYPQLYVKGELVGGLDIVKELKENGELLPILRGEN
# Chain of UniProt O43427 (O43427 whole entry, looked up): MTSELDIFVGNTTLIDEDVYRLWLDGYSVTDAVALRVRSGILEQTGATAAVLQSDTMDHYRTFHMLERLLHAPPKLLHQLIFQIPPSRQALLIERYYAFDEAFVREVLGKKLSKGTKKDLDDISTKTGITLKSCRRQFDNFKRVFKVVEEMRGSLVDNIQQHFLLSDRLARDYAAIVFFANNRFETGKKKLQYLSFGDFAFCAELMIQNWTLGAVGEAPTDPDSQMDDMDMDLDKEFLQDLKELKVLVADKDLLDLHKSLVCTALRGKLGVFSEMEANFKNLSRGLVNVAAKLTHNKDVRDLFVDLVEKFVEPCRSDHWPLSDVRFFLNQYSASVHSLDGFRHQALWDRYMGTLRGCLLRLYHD
# Chain of UniProt O75146 (O75146 whole entry, looked up): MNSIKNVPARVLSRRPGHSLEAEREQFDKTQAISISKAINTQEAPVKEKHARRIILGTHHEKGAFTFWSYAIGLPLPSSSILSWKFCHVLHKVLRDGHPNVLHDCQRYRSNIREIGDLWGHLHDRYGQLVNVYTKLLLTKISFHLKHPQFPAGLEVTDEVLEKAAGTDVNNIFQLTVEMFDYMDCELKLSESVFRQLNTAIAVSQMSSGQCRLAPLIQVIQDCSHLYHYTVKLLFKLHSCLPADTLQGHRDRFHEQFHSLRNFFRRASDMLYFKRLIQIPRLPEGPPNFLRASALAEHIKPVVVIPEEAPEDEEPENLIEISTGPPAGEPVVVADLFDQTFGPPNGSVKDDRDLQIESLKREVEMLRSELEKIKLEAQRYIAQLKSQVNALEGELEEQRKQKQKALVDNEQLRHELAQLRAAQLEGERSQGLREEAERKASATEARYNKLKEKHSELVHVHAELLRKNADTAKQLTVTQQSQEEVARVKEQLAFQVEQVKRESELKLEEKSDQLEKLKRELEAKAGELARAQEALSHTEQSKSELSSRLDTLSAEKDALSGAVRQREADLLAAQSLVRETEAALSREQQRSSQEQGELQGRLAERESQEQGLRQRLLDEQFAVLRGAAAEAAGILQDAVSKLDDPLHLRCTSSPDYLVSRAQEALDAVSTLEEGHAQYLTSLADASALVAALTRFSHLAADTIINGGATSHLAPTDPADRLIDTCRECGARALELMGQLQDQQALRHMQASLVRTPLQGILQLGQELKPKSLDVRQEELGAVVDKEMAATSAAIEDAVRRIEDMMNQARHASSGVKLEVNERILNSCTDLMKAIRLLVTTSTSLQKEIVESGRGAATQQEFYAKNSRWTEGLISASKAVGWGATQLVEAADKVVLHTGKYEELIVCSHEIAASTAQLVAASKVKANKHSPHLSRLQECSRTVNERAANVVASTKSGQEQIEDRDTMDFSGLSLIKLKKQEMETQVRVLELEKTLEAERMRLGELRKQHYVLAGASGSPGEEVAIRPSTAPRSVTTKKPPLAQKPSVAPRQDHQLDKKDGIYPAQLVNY
# Chain of UniProt O00165 (O00165 whole entry, looked up): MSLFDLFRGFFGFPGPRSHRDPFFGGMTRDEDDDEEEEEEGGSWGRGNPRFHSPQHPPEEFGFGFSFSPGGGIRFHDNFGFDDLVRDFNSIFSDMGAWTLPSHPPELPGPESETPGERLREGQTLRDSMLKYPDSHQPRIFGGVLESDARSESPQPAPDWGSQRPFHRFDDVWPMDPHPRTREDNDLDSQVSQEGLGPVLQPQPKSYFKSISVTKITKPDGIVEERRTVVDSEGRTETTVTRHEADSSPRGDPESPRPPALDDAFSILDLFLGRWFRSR
# Chain of UniProt Q00403 (Q00403 whole entry, looked up): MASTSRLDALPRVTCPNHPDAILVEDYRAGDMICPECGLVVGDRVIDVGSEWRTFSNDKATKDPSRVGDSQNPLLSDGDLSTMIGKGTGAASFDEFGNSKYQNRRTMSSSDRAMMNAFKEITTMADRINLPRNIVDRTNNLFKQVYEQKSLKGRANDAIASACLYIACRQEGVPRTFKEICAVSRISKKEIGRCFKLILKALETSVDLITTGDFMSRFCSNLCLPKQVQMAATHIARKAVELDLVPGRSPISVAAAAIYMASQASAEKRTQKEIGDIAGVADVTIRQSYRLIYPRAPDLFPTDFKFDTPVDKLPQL
# Chain of UniProt O15117 (O15117 whole entry, looked up): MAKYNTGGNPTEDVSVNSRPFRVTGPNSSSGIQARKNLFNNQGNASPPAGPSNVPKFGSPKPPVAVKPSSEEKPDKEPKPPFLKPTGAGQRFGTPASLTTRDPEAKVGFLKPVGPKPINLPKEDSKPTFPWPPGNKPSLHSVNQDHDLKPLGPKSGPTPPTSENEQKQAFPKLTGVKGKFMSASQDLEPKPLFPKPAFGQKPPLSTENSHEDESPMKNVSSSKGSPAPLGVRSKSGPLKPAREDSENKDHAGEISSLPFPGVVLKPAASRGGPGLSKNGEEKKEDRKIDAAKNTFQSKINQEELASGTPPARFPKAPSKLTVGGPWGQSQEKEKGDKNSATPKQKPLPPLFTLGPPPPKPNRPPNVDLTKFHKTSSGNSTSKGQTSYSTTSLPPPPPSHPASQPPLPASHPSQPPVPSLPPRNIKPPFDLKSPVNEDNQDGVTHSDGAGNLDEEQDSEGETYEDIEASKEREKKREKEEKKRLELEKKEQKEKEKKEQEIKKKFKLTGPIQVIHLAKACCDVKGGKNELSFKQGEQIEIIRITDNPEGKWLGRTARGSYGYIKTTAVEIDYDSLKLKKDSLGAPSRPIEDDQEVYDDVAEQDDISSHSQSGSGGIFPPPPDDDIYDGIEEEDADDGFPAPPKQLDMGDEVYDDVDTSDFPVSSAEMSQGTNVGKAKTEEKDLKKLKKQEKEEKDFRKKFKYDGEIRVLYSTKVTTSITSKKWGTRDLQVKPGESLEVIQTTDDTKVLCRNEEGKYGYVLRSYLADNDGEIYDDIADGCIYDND
# Chain of UniProt Q9BTY2 (Q9BTY2 whole entry, looked up): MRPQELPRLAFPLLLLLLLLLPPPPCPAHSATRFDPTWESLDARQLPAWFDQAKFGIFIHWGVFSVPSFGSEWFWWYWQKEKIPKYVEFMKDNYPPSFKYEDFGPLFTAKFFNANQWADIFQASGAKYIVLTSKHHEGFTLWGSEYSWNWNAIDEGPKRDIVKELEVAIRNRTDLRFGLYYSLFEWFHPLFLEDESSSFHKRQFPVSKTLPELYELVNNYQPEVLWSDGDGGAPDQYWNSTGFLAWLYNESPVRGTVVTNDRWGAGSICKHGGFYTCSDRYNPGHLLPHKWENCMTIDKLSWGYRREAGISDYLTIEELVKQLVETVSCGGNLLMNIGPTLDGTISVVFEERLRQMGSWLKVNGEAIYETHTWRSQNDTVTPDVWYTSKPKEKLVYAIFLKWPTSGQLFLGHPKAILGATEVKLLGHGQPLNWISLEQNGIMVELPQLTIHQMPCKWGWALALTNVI
# Chain of UniProt Q8NCW6 (Q8NCW6 whole entry, looked up): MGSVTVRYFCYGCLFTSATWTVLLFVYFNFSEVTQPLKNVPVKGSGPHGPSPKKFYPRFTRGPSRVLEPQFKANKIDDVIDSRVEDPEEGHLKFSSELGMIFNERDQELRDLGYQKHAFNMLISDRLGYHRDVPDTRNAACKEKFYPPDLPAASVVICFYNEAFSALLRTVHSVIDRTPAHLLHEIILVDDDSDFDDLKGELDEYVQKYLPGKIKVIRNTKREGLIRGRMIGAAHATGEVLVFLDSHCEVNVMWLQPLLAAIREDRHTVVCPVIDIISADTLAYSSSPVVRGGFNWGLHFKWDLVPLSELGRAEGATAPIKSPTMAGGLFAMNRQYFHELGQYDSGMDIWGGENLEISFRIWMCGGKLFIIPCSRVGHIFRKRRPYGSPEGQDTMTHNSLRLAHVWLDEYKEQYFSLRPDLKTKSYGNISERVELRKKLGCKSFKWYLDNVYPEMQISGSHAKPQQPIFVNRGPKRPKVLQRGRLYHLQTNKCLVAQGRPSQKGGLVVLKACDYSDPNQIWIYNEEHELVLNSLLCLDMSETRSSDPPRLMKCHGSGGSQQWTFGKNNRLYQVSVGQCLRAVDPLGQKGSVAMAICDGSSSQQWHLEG
# Chain of UniProt Q9H4G4 (Q9H4G4 whole entry, looked up): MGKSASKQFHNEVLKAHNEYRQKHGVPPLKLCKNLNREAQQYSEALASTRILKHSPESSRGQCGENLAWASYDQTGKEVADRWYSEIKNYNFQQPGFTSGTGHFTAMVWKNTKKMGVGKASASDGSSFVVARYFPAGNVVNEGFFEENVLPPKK
# Chain of UniProt Q70Z53 (Q70Z53 whole entry, looked up): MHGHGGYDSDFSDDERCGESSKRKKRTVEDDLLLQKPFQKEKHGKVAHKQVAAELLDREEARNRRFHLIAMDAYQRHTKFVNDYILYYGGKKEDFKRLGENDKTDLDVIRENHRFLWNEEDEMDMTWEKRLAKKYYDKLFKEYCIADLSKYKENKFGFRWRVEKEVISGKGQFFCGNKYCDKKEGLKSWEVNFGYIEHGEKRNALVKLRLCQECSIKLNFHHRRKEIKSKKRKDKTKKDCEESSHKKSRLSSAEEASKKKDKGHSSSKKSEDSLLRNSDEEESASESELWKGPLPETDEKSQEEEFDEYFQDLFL
Target,log2 fold change [1],log2 fold change [2],log2 fold change [3],log2 fold change [4],log2 fold change [5],log2 fold change [6],log2 fold change [7],log2 fold change [8],log2 fold change [9],log2 fold change [10]
FERMT3 (UniProt Q86UX7),-0.019,-0.036,-0.039,0.01,-0.048,-0.091,-0.022,-0.002,-0.009,0.003
GSTO1 (UniProt P78417),0.073,-0.029,0.006,0.021,-0.029,0.066,-0.045,-0.047,0.021,0.021
GLRX3 (UniProt O76003),-0.03,-0.015,0.02,0.002,-0.027,-0.024,-0.033,-0.033,-0.021,-0.025
GOLGB1 isoform 2 (UniProt Q14789),-0.023,-0.032,0.031,0.045,0.05,0.065,0.082,0.102,0.048,-0.051
FUCA2 (UniProt Q9BTY2),-0.078,0.043,-0.056,0.019,0.026,-0.09,-0.004,0.036,-0.036,-0.12
GTF2B (UniProt Q00403),-0.063,-0.064,-0.023,0.044,-0.215,-0.125,0.068,0,-0.026,0.07
FKBP7 (UniProt Q9Y680),0.018,0.033,-0.031,-0.033,0.017,0.055,-0.005,-0.059,-0.029,-0.022
GTF3C4 (UniProt Q9UKN8),-0.002,0.032,-0.051,-0.045,0.035,0.038,0.035,0,-0.047,-0.041
HDAC2 (UniProt Q92769),0,-0.015,-0.046,-0.004,0.01,0.007,-0.04,-0.01,-0.006,0
HSPA2 (UniProt P54652),0.008,-0.006,-0.28,0.01,,-0.441 (active),0.041,0.05,0.023,
HP1BP3 (UniProt Q5SSJ5),-0.097,0.003,0.051,0.089,-0.013,-0.031,0.063,0.092,-0.139,-0.387 (active)
GTF2A2 (UniProt P52657),0.013,-0.028,-0.002,-0.078,-0.026,0.051,-0.019,-0.064,0.016,-0.357 (active)
GOLGA8R (UniProt I6L899),0.003,0.04,-0.106,0.247,,0.227,0.177,0.035,,0.201
FIBP (UniProt O43427),0.026,0.019,-0.146,0.041,-0.143,0.018,0.065,0.075,,-0.039
HAX1 (UniProt O00165),-0.017,-0.036,-0.07,0.026,-0.156,-0.498 (active),0.045,0.107,0.047,0.065
GBF1 (UniProt Q92538),-0.033,-0.049,-0.044,0.017,-0.05,-0.088,0.015,0.115,-0.016,0.007
GLIPR2 (UniProt Q9H4G4),0.038,-0.047,-0.01,0.04,0.06,-0.35 (active),0.012,0.03,,0.061
GCDH (UniProt Q92947),0.018,0.025,-0.092,0.007,-0.09,0.05,0.003,-0.053,-0.012,0.055

Target,log2 fold change [1],log2 fold change [2],log2 fold change [3],log2 fold change [4],log2 fold change [5],log2 fold change [6],log2 fold change [7],log2 fold change [8],log2 fold change [9],log2 fold change [10]
FYB1 isoform 3 (UniProt O15117),0.009,-0.012,-0.193,0.308,0.06,-0.069,0.226,0.002,-0.075,0.129
GALNT11 (UniProt Q8NCW6),-0.008,-0.088,-0.022,0.065,0.018,0.015,0.038,0.045,0.002,0.039
GEMIN5 (UniProt Q8TEQ6),-0.037,-0.014,-0.155,0.034,-0.049,-0.422 (active),0.033,0.043,0.004,-0.28 (active)
GOLPH3 (UniProt Q9H4A6),0.033,-0.035,-0.023,-0.005,-0.031,0.31 (active),-0.005,-0.013,0,-0.028
HIP1R (UniProt O75146),0.029,-0.027,-0.022,0.01,-0.034,-0.059,-0.003,0,-0.004,0.138
IFRD1 (UniProt O00458),0.033,0.058,0.203,-0.014,-0.002,-0.035,0.168,-0.029,-0.095,-1.05 (active)
GSE1 (UniProt Q14687),,0.057,,-0.065,,,0.003,,0.044,
FMR1 (UniProt Q06787),0.091,,,0.036,,0.149,0.056,0.153,,
FCF1 (UniProt Q9Y324),-0.083,,,0.223,0.032,,0.074,0.334,,-1.04 (active)
GPNMB (UniProt Q14956),,,,,0,0.108,,,,
FUNDC1 (UniProt Q8IVP5),,-0.023,,,,,,,,
GOLGA6B (UniProt A6NDN3),-0.034,0.013,,,0.025,0.165,,-0.137,-0.19,
HSPA8 (UniProt E9PN89),-0.032,-0.069,-0.145,,0.127,0.085,,-0.004,0.07,0.043
IGF2 isoform 3 (UniProt P01344),0.066,,,,,-0.104,,-0.107,,
HNRNPK isoform 3 (UniProt P61978),-0.011,-0.001,,0.03,0.087,0.075,0.041,-0.021,-0.039,0.21
FRA10AC1 isoform 3 (UniProt Q70Z53),0.005,-0.014,0.024,,-0.024,0.169,,0.001,-0.03,-0.201
GREB1 (UniProt Q4ZG55),0.04,,0.037,,-0.032,0.26,,-0.095,,0.066
